Results filed as inconclusive are left out. A call without a number means that no potency is given here. Activity calls are given as the source filed them. Unless noted, calls come from the whole dose curve; as a rule, active = well fitted curve in the direction sought with a large enough effect; inconclusive = small, poorly fitted or top-dose-only effect, or another doubt; inactive = no such curve, though single readings can be large; an effect the other way counts as inactive or inconclusive.
Tests used:
[1] = Confirmation and Secondary Assay for Modulators of Hemoglobin Beta Chain Splicing at IVS2 654 locus (AID 910);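 note: per-well total GFP intensity by laser scanning cytometry after 2-day treatment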
Summary of the method: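 HeLa cells stably carrying EGFP interrupted by mutant beta-globin IVS2-654 intron (CMV-driven) were treated with compound for 2 days at 37C; corrected splicing was scored as total peak GFP intensity per well (488 nm excitation, 500-520 nm emission).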

[2] = biological target: ATP-dependent DNA helicase Q1 (Homo sapiens) (UniProt P46063); test: qHTS Validation Assay for Inhibitors of RecQ-Like Dna Helicase 1 (RECQ1) (AID 2353)
Summary of the method: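 RECQ1T1 50 nM; forked duplex (20 bp + 30-nt ss tails) 200 nM, ATP 2 mM final; pH 8.0, 2 mM MgCl2, 2.5 ug/ml poly(dI-dC); 15 min compound preincubation; discontinuous kinetic read over 2 h at RT.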

[3] = biological target: M-phase phosphoprotein 8 (Homo sapiens) (UniProt Q99549); test: qHTS Validation Assay for Inhibitors for MPP8 Chromodomain Interactions with Methylated Histone Tails (AID 488949);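 note: AlphaScreen signal from MPP8 chromodomain bound to biotinylated H3K9me3 peptide; top concentration of the series differs between compounds; nearly all actives have a fitted effect of over 55% in size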
Chain of M-phase phosphoprotein 8 (Homo sapiens) (Q99549 whole entry, looked up): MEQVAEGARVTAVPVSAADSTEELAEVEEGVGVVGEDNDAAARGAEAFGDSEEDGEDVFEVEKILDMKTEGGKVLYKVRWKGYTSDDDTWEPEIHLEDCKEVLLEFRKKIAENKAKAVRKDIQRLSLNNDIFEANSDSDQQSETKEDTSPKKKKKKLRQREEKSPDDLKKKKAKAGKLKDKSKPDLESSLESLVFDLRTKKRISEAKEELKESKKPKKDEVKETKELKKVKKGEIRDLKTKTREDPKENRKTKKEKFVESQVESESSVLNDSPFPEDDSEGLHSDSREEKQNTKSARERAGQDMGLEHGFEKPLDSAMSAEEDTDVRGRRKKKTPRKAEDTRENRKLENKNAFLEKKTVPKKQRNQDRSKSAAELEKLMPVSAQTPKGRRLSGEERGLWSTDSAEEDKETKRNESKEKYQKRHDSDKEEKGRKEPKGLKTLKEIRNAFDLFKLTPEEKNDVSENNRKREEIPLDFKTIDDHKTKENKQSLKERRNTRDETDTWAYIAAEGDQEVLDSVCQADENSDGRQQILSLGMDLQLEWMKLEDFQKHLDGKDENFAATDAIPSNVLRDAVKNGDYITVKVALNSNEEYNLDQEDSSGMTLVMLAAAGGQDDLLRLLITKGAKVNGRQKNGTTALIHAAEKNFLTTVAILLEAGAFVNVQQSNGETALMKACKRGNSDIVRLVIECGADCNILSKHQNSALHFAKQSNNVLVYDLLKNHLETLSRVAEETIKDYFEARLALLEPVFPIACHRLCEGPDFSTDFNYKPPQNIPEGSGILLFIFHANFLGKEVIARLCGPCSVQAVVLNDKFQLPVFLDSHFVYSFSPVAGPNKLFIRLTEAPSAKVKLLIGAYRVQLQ
Summary of the method: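 Disruption of the preformed MPP8–trimethyl-H3K9 peptide complex (both 50 nM, 30 min, RT) is measured after 30 min compound exposure, using AlphaScreen proximity beads; aurintricarboxylic acid titration serves as plate control.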

[4] = biological target: Methanococcus maripaludis chaperonin (MmCpn) (UniProt Q6LX38); test: High-Throughput Screening for Modulators of Cytosolic Chaperonin Activity: MmCpn Primary Screen (AID 488978);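 note: 50 nM MmCpn enzyme hydrolysing 30 µM ATP at 37 °C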
Summary of the method: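 Measures ATPase turnover of the M. maripaludis chaperonin (50 nM final) against 30 uM ATP over 10 min at 37C, with compound added 5 min beforehand at room temperature. ADP is quantified by HTRF immunodetection.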

[5] = biological target: T1, Hexokinase-4 (Homo sapiens) + Glucokinase regulatory protein (Homo sapiens) (UniProt P35557+Q14397); test: qHTS assay for inhibitors of recombinant human GCK-GKRP interaction: Diaphorase-coupled assay (AID 743205)
T1 sequence (P35557 whole entry, looked up): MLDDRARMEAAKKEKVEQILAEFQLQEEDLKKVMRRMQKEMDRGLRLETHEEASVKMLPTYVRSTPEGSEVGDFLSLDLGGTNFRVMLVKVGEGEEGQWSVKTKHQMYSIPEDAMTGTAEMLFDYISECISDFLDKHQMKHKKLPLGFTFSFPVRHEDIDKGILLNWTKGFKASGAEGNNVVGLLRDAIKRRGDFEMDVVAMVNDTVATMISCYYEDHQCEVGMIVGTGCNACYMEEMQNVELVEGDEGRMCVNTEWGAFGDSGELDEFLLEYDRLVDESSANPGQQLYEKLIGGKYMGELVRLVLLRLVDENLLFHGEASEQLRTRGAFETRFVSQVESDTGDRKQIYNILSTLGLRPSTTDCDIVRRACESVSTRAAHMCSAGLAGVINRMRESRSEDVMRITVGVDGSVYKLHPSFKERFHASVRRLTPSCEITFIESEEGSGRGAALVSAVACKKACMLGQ
T1 sequence (Q14397 whole entry, looked up): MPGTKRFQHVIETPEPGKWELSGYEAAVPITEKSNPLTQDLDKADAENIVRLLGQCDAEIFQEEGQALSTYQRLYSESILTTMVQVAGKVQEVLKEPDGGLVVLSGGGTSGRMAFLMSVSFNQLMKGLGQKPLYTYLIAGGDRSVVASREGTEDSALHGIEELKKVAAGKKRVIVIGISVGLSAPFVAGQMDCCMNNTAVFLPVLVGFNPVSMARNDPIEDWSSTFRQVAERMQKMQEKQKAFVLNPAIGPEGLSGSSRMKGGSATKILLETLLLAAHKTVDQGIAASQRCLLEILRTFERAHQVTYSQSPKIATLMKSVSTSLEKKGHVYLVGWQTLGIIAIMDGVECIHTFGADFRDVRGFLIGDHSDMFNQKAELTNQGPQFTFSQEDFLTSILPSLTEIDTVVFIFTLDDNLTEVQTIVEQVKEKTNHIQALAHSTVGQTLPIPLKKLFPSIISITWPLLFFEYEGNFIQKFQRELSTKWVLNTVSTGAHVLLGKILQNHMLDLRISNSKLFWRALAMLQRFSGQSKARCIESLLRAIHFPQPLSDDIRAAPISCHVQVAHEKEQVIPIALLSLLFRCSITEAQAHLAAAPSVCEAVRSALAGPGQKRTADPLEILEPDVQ
Summary of the method: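 Inhibitors of the GCK–GKRP complex relieve GKRP suppression of GCK, detected through a G6PDH–diaphorase cascade reducing resazurin. Human GST-GCK and FLAG-GKRP are used at 10 nM with 5 mM glucose and 0.4 mM ATP.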

[6] = biological target: T1, Hexokinase-4 (Homo sapiens) + Glucokinase regulatory protein (Homo sapiens); test: qHTS assay for inhibitors of recombinant human GCK-GKRP interaction: ADP-Glo assay (AID 743206)
Summary of the method: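 Pin-transferred compounds meet a 15 nM GST-GCK/15 nM FLAG-GKRP/2 uM S6P mix (dispense concentrations). ATP is then added to 0.4 mM final with 5 mM glucose, and the reaction runs 60 min at room temperature. ADP is quantified luminescently.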

[7] = biological target: Parathyroid hormone/parathyroid hormone-related peptide receptor (Homo sapiens) (UniProt Q03431); test: qHTS for PTHR1 Agonists: Optimization Screen against the NCGC LOPAC library (AID 1347079);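 note: GloSensor cAMP luminescence in HEK-293 GP2 cells expressing human PTHR1 with IBMX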
Chain of Parathyroid hormone/parathyroid hormone-related peptide receptor (Homo sapiens) (Q03431 whole entry, looked up): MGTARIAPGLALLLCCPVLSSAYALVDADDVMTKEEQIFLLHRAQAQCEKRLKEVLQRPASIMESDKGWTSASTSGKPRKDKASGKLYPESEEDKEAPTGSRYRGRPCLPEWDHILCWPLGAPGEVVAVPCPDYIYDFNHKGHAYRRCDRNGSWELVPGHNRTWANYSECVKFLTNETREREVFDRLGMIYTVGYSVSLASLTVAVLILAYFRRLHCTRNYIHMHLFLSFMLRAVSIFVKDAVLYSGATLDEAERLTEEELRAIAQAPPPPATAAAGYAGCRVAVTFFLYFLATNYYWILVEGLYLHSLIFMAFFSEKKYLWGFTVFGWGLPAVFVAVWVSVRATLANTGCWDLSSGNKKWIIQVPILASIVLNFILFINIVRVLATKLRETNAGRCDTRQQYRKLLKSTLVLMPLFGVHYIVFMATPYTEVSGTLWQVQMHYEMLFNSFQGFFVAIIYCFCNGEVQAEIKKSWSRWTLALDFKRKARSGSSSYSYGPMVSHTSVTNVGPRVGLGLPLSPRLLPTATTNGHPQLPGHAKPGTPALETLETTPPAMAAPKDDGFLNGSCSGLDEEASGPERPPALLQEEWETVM
Summary of the method: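 Signal increase flags agonism. GP2 cells, derived from HEK-293, express human PTHR1 and a GloSensor cAMP construct.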

[8] = biological target: N-terminal Xaa-Pro-Lys N-methyltransferase 1 (Homo sapiens) (UniProt Q9BV86); test: qHTS Assay for Inhibitors of N-terminal methyltransferase 1 (NTMT1): LOPAC validation of the NTMT1 SAHH-coupled ThioGlo3 Assay (AID 1347143);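 note: SAH from peptide methylation measured as thiol fluorescence via SAHH coupling and ThioGlo3; nearly all actives have a fitted effect of over 70% in size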
Chain of N-terminal Xaa-Pro-Lys N-methyltransferase 1 (Homo sapiens) (Q9BV86 whole entry, looked up): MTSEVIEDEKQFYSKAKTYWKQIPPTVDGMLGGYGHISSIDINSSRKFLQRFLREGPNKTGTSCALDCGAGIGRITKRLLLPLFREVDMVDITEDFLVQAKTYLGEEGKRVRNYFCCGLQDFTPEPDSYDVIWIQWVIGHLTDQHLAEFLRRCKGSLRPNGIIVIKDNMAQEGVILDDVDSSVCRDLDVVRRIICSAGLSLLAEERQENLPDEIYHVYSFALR
Summary of the method: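 In this qHTS pilot against the LOPAC set, 125nM NTMT1 met compounds tested at multiple concentrations, and fluorescence was normalized to background.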

[9] = test system: Zika virus NS2B-NS3 protease (unlinked); test: Optimization of GU AMC qHTS for Zika virus inhibitors: Unlinked NS2B-NS3 protease assay (AID 1347151); note: series mostly up to about 52 µM; nearly all actives have a fitted effect of over 80% in size
Summary of the method: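 Percent inhibition is derived from the 15-min change in AMC fluorescence, normalized against no-inhibitor and no-enzyme controls, then fitted to a 4-parameter Hill curve. Aprotinin was the intraplate control.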

[10] = test system: Zika virus NS2B-NS3 protease; test: Primary screen GU AMC qHTS for Zika virus inhibitors (AID 1347154); note: nearly all actives have a fitted effect of over 70% in size
Summary of the method: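 Unlinked Zika NS2B hydrophilic domain/NS3 protease domain noncovalent complex (25 nM final) in 10 mM Tris-HCl pH 8.0, 0.01% Tween 20, with AMC peptide substrate. Fluorescence (ex 340, em 450 nm) change over 15 min, room temperature; percent inhibition fitted to 4-parameter Hill equation.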

[11] = test system: Zika virus NS2B-NS3 protease (unlinked complex); test: Primary screen GU Rhodamine qHTS for Zika virus inhibitors: Unlinked NS2B-NS3 protease assay (AID 1347159); note: nearly all actives have a fitted effect of over 60% in size
Summary of the method: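 Unlinked NS2B/NS3, 25 nM; Rhod110 peptide, 1.5 microM; compounds, up to 114 microM. Reaction run 15 min at RT in 10 mM Tris-HCl pH 8.0, 0.01% Tween 20; kinetic fluorescence change fitted with a 4-parameter Hill model.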

[12] = test system: Zika virus NS2B-NS3 protease (linked construct); test: Primary screen NINDS Rhodamine qHTS for Zika virus inhibitors (AID 1347160); note: nearly all actives have a fitted effect of over 55% in size
Summary of the method: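 Single-chain NS2B-NS3 protease, 25 nM, pH 8.0; compounds preincubated 15 min. Activity: Rhodamine110 release from 1.5 microM substrate over 15 min, room temperature, data fitted to 4-parameter Hill.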

[13] = biological target: Lysine-specific demethylase 5B (Homo sapiens) (UniProt Q9UGL1); test: Optimization screen for KDM5B Histone Demethylases FDH coupled qHTS against the LOPAC library (AID 1347166)
Summary of the method: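 KDM5BDeltaAP (200nM final) in 50mM HEPES pH 7.5, 0.01% Tween-20 was preincubated with compound for 10 min at room temperature. A substrate mix of 12.5uM H3K4Me3, 25uM a-ketoglutarate, ascorbate, Fe2+, NAD+ and formaldehyde dehydrogenase was then added. NADH fluorescence (340/450 nm) was read initially and after 30 min.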

[14] = qHTS for inhibitors of adenylyl cyclases using a fission yeast platform: a pilot screen against the NCATS LOPAC library (AID 1347410)
Summary of the method: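 Growth medium went into the plates first, then compounds were pinned (final up to 57 µM), then CHP2027 yeast were added. Plates were incubated overnight (18 h) at 30C in the dark, and GFP was measured by laser scanning cytometry.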

[15] = biological target: Single-stranded DNA cytosine deaminase (Homo sapiens) (UniProt Q9GZX7); test: Validation qHTS assay for inhibitors of Activation Induced Cytidine Deaminase (AID): AID signal (AID 1347429)
Chain of Single-stranded DNA cytosine deaminase (Homo sapiens) (Q9GZX7 whole entry, looked up): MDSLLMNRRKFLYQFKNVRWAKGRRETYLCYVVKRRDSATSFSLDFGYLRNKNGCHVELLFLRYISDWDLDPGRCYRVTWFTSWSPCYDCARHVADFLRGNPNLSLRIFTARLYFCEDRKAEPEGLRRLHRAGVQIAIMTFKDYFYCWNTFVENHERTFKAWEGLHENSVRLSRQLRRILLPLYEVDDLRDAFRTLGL
Summary of the method: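 AID+UDG coupled FRET deamination; cpds up to 114 uM final; DJC20/DJC23 substrate, 4 hr RT; NaOH stop, 30 min RT; read Ex 540/Em 590.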

[16] = Primary qHTS for inhibitors of La Crosse Virus (LACV) - induced cell death in SH-SY5Y cells (AID 1508616);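 note: top concentration of the series differs between compounds; higher means more rescue of cells from virus-induced death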
Summary of the method: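 Cytopathicity rescue screen: compounds pinned onto SH-SY5Y cells, which are then infected with LACV (MOI 0.01) and held 6 days at 37C. Percent activity is scaled between infected DMSO control and uninfected DMSO control.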

Papain (Carica papaya) = Papain (Carica papaya) (UniProt P00784); test: Primary qHTS assay for inhibitors of the protease papain (AID 1645873);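 note: papain turnover of Z-FR-AMC read as the AMC fluorescence gain over 10 min; series mostly up to about 50 µM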
Chain of Papain (Carica papaya) (P00784 whole entry, looked up): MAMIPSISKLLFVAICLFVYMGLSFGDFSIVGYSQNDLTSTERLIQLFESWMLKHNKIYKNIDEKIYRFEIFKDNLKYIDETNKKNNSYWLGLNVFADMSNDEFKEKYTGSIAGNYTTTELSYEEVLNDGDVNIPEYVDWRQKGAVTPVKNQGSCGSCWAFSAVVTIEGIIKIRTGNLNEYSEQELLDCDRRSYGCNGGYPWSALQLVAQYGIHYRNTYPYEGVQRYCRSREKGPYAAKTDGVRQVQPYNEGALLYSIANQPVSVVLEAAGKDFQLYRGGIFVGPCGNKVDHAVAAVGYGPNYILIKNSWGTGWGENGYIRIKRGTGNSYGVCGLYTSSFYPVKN

[17] = biological target: Rap guanine nucleotide exchange factor 4 (Homo sapiens) (UniProt Q8WZA2); test: Confirmatory qHTS for antagonist of cAMP-regulated guanine nucleotide exchange factor 4 (EPAC2) (AID 1645885); note: potency is the fitted concentration of half-maximal effect; nearly all actives have a fitted effect of over 25% in size
Chain of Rap guanine nucleotide exchange factor 4 (Homo sapiens) (Q8WZA2 whole entry, looked up): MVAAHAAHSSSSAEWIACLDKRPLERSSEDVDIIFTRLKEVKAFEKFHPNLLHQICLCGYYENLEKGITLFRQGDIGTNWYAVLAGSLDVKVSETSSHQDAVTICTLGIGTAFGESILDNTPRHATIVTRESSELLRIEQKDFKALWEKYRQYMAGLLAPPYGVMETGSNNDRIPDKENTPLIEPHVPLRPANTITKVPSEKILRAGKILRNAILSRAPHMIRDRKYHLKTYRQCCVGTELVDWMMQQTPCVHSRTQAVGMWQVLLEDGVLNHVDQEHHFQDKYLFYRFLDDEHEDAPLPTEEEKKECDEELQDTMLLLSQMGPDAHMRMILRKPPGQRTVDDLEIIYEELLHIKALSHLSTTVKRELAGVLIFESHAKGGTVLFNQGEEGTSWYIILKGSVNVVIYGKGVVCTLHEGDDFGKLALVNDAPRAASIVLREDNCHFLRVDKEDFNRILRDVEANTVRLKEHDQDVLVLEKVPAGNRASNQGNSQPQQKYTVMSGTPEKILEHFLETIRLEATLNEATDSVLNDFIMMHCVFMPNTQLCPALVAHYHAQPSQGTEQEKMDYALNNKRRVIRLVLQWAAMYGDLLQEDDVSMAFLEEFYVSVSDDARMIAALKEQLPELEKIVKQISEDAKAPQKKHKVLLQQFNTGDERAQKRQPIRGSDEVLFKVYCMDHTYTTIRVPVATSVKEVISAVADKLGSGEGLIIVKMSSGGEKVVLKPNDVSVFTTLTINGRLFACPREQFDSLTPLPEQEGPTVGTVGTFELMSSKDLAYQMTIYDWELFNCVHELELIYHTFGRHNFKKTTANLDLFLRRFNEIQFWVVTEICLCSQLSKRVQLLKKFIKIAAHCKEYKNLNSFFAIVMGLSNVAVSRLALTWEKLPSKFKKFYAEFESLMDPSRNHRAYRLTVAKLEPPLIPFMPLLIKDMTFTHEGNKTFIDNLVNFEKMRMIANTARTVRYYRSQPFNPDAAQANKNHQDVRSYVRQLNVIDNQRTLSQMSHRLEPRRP

[18] = biological target: Glutathione peroxidase 1 (Homo sapiens) (UniProt P07203); test: Primary qHTS Assay for Inhibitors of Recombinant Selenoprotein Glutathione Peroxidase 1 (GPX1) (AID 1845191); note: nearly all actives have a fitted effect of over 65% in size
Chain of Glutathione peroxidase 1 (Homo sapiens) (P07203 whole entry, looked up): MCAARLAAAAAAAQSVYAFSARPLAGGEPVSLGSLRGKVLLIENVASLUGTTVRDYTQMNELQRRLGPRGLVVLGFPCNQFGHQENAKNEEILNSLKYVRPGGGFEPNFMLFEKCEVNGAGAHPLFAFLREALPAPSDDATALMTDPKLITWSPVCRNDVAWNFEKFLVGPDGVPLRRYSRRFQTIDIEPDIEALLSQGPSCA
Summary of the method: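 GPX1 10 nM, GR 100 nM, GSH 1 mM, NADPH 0.5 mM, CHP 0.5 mM (final). 30-min cpd preincubation, RT. Ex340/Em450 read t=0, t=15 min.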

[19] = biological target: Phospholipid hydroperoxide glutathione peroxidase GPX4 (Homo sapiens) (UniProt P36969); test: Primary qHTS Assay for Inhibitors of Recombinant Selenoprotein Glutathione Peroxidase 4 (GPX4) (AID 1845192); settings: outcome: dose series up to 50 µM unless noted; note: series mostly up to about 50 µM; nearly all actives have a fitted effect of over 65% in size
Chain of Phospholipid hydroperoxide glutathione peroxidase GPX4 (Homo sapiens) (P36969 whole entry, looked up): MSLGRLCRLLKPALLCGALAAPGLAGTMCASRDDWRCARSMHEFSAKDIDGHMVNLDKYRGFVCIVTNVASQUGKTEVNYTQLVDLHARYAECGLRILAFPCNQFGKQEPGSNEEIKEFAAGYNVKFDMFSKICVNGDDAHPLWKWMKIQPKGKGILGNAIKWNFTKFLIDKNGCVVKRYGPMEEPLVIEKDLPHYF
Summary of the method: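 qHTS, GR-coupled: GPX4 200 nM + cpd 30 min RT → GSH 1 mM, NADPH 0.5 mM, GR 100 nM → CHP 0.5 mM start; fluor 340/450 at t0 and t15 min; no-enzyme wells as control.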

[20] = biological target: Luciferin 4-monooxygenase (Photinus pyralis) (UniProt P08659); test: Primary firefly luciferase (FLuc) qHTS assay for identification of artifact compounds. (AID 1845220); note: nearly all actives have a fitted effect of over 60% in size
Summary of the method: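 In this counter-screen for luciferase artifacts, test compounds met substrate (10 uM each luciferin and ATP) before 10 nM enzyme started the reaction. Light output was measured 5 min later.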

[21] = Primary fluorescence-based thiol-reactive (MSTI) qHTS assay for identification of artifact compounds. (AID 1845221);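 note: series mostly up to about 54 µM; thiol-reactive compounds lower the probe fluorescence signal; nearly all actives have a fitted effect of over 65% in size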
Summary of the method: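 MSTI probe at 4 uM final in 2% DMSO/PBS pH 7.4; compounds, 1 h at room temperature in dark. Fluorescence Ex/Em 525/598 nm, normalised to Acetyl-MSTI and MSTI, fitted to 4-parameter Hill.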

[22] = Primary redox qHTS assay for identification of artifact compounds. (AID 1845223)
Summary of the method: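 Redox-cycling detection via DTT (250 uM final) oxidation coupled to Amplex Red (25 uM)/HRP (250 mU/mL) in HBSS. 15 min preincubation plus 30 min after DTT, room temperature. Ex/Em 525/598 nm; 4-parameter Hill fit against DMSO and 10 uM DA3003.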

[23] = qHTS drug screen for cell cycle checkpoint inhibitors in PARPi-resistant BRCA-mutant ovarian cancer cell lines. (AID 1963452; calls by dose curve); settings: PEO1/OlaR viability, CellTiter-Glo luminescence, 96 h, stronger effect = lower value
Summary of the method: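 PEO1, PEO4 and PEO1/OlaR ovarian cancer cells, 600 per well, exposed 96 h at 37C to a dilution series. Viability read by CellTiter-Glo luminescence, normalized to DMSO and empty wells; activity summarized as Z-AUC.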

Compound: C/C=C/CC(C)C(O)C1C(=O)NC(CC)C(=O)N(C)CC(=O)N(C)C(CC(C)C)C(=O)NC(C(C)C)C(=O)N(C)C(CC(C)C)C(=O)NC(C)C(=O)NC(C)C(=O)N(C)C(CC(C)C)C(=O)N(C)C(CC(C)C)C(=O)N(C)C(C(C)C)C(=O)N1C (stereo unspecified)
- outcome [1]: inactive
- Potency [2]: inactive
- Potency [3]: inactive
- outcome [4]: inactive
- outcome [5]: inactive
- outcome [6]: inactive
- outcome [7]: inactive
- Potency [8]: inactive
- Potency [9]: inactive
- Potency [10]: inactive
- Potency [11]: inactive
- Potency [12]: inactive
- outcome [13]: inactive
- outcome [14]: inactive
- Potency [15]: inactive
- outcome [16]: inactive
- Potency (Papain (Carica papaya)): inactive
- Potency [17]: 7.84 µM (active)
- Potency [18]: inactive
- Potency [19]: inactive
- Potency [20]: inactive
- Potency [21]: inactive
- Potency [22]: inactive
- Z-AUC [23]: -0.474 (inactive)
- Z-AUC ([23]; measured here: PEO1 parental Z-AUC): 0.643
- Z-AUC ([23]; measured here: PEO4 Z-AUC): 0.0499
